Source: article PMC7862700, “An all-to-all approach to the identification of sequence-specific readers for epigenetic DNA modifications on cytosine”

Legend:
Experiment in all cases: DAPPL (digital affinity profiling via proximity ligation, sequencing); 10 mM Tris-HCl pH 7.5, 50 mM NaCl, 1 mM DTT, 4% glycerol, room temperature, 30 min; GST-TFs on glutathione beads, 16-mer random dsDNA library, 0.1% formaldehyde crosslink after washing; high values mean tight binding
Settings in all cases: protein: recombinant; tags: N-terminal GST; dsDNA, one strand shown
FLI1 = molecular target: T1, FLI1 (Homo sapiens, UniProt Q01543 1-452)
T1 sequence: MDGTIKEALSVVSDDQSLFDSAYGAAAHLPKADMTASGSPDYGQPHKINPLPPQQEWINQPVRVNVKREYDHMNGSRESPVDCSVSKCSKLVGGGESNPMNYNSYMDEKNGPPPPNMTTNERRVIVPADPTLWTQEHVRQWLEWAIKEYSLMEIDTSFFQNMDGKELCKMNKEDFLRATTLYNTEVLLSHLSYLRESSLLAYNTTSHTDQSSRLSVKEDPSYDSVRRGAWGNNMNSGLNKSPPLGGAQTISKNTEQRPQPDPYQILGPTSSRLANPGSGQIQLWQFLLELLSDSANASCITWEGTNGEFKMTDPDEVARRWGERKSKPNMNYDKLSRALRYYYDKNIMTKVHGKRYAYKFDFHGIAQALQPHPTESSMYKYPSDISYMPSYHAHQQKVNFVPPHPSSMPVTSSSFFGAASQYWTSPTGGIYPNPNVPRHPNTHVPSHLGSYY
Summary of the method: (§1)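 Human transcription factors fused to GST were expressed in yeast, captured on glutathione beads, given DNA barcodes and pooled with a GST-only negative control. Pools were incubated with 200 nmole of a 16-mer random double-stranded DNA library in Tris/NaCl/DTT/glycerol buffer at room temperature for 30 min. They were then washed, crosslinked with 0.1% formaldehyde, proximity-ligated (BsaI/T4 ligase, 1 h, 37 °C), PCR-amplified and sequenced on an Illumina NextSeq500. Binding signal is each 6-mer's read frequency for a factor divided by its frequency for the GST control.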

ELK1 = molecular target: T2, ELK1 (Homo sapiens, UniProt P19419 1-428)
T2 sequence: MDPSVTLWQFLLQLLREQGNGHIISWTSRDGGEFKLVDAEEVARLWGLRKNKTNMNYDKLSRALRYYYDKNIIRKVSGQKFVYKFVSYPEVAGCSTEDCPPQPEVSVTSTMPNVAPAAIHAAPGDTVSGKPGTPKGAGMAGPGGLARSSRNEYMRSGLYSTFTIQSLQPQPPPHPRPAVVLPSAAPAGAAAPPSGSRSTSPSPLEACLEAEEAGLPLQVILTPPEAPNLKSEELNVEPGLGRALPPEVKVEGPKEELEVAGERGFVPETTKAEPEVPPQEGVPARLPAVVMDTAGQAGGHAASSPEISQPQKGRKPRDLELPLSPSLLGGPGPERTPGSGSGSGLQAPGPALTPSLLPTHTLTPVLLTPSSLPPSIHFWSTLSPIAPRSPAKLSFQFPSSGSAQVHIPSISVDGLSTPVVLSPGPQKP
Summary of the method: as §1

GABPA = molecular target: T3, GABPA (Homo sapiens, UniProt Q06546 1-454)
T3 sequence: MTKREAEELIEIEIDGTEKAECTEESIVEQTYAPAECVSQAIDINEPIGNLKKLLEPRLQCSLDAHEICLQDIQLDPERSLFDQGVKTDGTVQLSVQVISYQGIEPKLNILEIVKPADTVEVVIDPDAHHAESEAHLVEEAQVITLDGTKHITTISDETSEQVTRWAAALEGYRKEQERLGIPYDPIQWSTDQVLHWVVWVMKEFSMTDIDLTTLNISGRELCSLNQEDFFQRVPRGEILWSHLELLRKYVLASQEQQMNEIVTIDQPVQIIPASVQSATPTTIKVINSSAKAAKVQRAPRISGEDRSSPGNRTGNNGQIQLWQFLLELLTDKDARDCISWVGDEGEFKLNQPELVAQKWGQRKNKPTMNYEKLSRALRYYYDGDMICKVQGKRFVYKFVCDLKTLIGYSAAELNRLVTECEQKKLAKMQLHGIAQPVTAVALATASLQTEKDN
Summary of the method: as §1

ERG = molecular target: T4, ERG (Homo sapiens, UniProt P11308 1-479)
T4 sequence: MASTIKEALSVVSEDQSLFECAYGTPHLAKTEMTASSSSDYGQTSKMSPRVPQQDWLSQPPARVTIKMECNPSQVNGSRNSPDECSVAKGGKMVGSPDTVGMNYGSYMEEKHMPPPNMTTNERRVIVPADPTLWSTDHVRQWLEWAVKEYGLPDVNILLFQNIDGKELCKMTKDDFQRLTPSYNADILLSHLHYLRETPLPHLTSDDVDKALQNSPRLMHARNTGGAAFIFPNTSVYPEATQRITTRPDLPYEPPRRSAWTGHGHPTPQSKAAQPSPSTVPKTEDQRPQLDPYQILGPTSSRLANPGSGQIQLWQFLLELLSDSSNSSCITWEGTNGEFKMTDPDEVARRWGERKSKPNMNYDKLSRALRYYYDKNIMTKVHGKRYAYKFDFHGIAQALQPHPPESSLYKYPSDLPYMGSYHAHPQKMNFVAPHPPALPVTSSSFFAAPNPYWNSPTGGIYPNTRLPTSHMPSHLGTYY
Summary of the method: as §1

ELF1 = ELF1 (Homo sapiens, UniProt P32519 1-619)
Sequence of ELF1 (P32519 whole entry): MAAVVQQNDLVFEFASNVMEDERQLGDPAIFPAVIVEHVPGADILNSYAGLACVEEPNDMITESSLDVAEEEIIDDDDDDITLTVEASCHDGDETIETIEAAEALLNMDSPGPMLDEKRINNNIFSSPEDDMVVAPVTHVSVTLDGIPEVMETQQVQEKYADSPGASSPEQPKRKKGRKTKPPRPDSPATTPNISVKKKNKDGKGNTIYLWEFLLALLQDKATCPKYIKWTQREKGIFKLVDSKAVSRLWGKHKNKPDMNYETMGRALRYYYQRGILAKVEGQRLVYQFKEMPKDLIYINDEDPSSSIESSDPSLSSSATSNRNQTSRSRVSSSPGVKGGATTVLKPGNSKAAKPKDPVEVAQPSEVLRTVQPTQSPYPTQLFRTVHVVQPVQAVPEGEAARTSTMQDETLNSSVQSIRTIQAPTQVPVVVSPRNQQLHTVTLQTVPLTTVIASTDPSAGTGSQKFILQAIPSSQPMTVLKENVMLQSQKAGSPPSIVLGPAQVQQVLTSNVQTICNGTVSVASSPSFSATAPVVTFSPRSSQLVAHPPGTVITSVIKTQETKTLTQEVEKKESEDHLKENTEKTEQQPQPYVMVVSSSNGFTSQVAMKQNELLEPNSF
Summary of the method: as §1

EHF = molecular target: T5, EHF (Homo sapiens, UniProt Q9NZC4 1-300)
T5 sequence: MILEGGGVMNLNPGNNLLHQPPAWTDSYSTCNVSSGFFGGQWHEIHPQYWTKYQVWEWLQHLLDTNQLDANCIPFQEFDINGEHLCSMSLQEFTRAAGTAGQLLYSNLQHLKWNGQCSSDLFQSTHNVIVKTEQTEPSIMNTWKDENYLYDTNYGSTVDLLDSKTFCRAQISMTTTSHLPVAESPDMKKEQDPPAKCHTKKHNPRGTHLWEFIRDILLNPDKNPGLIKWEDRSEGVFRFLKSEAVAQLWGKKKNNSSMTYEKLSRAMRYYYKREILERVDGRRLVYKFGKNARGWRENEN
Summary of the method: as §1

SPI1 = SPI1 (Homo sapiens, UniProt P17947 1-270)
Summary of the method: as §1

SPIB = SPIB (Homo sapiens, UniProt Q01892 1-262)
Sequence of SPIB (Q01892 whole entry): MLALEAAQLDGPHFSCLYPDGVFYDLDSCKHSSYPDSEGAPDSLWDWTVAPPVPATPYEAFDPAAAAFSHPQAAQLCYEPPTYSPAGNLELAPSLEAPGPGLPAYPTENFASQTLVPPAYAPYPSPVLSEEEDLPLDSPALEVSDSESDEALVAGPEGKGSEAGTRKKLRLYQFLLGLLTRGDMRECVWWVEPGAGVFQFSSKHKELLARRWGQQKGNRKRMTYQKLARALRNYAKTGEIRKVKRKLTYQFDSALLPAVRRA
Summary of the method: as §1

ELK3 = molecular target: T6, ELK3 (Homo sapiens, UniProt P41970 1-407)
T6 sequence: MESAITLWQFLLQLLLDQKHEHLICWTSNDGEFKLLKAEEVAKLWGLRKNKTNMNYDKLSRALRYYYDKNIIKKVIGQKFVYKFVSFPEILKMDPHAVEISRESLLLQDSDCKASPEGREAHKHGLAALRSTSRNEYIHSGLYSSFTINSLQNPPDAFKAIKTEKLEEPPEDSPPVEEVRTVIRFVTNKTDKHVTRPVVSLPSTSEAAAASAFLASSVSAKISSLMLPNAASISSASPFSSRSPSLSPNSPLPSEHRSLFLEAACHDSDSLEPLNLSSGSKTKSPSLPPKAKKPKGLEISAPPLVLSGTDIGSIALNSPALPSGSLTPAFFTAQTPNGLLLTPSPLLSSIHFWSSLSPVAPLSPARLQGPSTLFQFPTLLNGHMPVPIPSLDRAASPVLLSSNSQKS
Summary of the method: as §1

| Sequence | binding signal (FLI1) | binding signal (ELK1) | binding signal (GABPA) | binding signal (ERG) | binding signal (ELF1) | binding signal (EHF) | binding signal (SPI1) | binding signal (SPIB) | binding signal (ELK3) |
| --- | --- | --- | --- | --- | --- | --- | --- | --- | --- |
| GAATAT | 1.08 fold enrichment (6-mer frequency, TF over GST control) | 1.08 fold enrichment (6-mer frequency, TF over GST control) | 1.11 fold enrichment (6-mer frequency, TF over GST control) | 1.04 fold enrichment (6-mer frequency, TF over GST control) | 1.12 fold enrichment (6-mer frequency, TF over GST control) | 1.04 fold enrichment (6-mer frequency, TF over GST control) | 1.08 fold enrichment (6-mer frequency, TF over GST control) | 1.01 fold enrichment (6-mer frequency, TF over GST control) | 1.12 fold enrichment (6-mer frequency, TF over GST control) |
| ACACAC | 1.24 fold enrichment (6-mer frequency, TF over GST control) | 1.13 fold enrichment (6-mer frequency, TF over GST control) | 1.21 fold enrichment (6-mer frequency, TF over GST control) | 1.22 fold enrichment (6-mer frequency, TF over GST control) | 1.19 fold enrichment (6-mer frequency, TF over GST control) | 1.23 fold enrichment (6-mer frequency, TF over GST control) | 1.14 fold enrichment (6-mer frequency, TF over GST control) | 1.19 fold enrichment (6-mer frequency, TF over GST control) | 1.12 fold enrichment (6-mer frequency, TF over GST control) |
| TCCGTC | 1.24 fold enrichment (6-mer frequency, TF over GST control) | 1.43 fold enrichment (6-mer frequency, TF over GST control) | 1.29 fold enrichment (6-mer frequency, TF over GST control) | 1.49 fold enrichment (6-mer frequency, TF over GST control) | 1.36 fold enrichment (6-mer frequency, TF over GST control) | 1.41 fold enrichment (6-mer frequency, TF over GST control) | 1.28 fold enrichment (6-mer frequency, TF over GST control) | 1.56 fold enrichment (6-mer frequency, TF over GST control) | 1.47 fold enrichment (6-mer frequency, TF over GST control) |
| CCGACG | 1.27 fold enrichment (6-mer frequency, TF over GST control) | 1.15 fold enrichment (6-mer frequency, TF over GST control) | 1.27 fold enrichment (6-mer frequency, TF over GST control) | 1.2 fold enrichment (6-mer frequency, TF over GST control) | 1.28 fold enrichment (6-mer frequency, TF over GST control) | 1.17 fold enrichment (6-mer frequency, TF over GST control) | 1.22 fold enrichment (6-mer frequency, TF over GST control) | 1.32 fold enrichment (6-mer frequency, TF over GST control) | 1.2 fold enrichment (6-mer frequency, TF over GST control) |
| TACGTC | 1.19 fold enrichment (6-mer frequency, TF over GST control) | 1.16 fold enrichment (6-mer frequency, TF over GST control) | 1.13 fold enrichment (6-mer frequency, TF over GST control) | 1.16 fold enrichment (6-mer frequency, TF over GST control) | 1.13 fold enrichment (6-mer frequency, TF over GST control) | 1.25 fold enrichment (6-mer frequency, TF over GST control) | 1.12 fold enrichment (6-mer frequency, TF over GST control) | 1.31 fold enrichment (6-mer frequency, TF over GST control) | 1.21 fold enrichment (6-mer frequency, TF over GST control) |
| TTATAG | 1.13 fold enrichment (6-mer frequency, TF over GST control) | 1.09 fold enrichment (6-mer frequency, TF over GST control) | 1.22 fold enrichment (6-mer frequency, TF over GST control) | 1.04 fold enrichment (6-mer frequency, TF over GST control) | 1.2 fold enrichment (6-mer frequency, TF over GST control) | 1.25 fold enrichment (6-mer frequency, TF over GST control) | 1.2 fold enrichment (6-mer frequency, TF over GST control) | 1.2 fold enrichment (6-mer frequency, TF over GST control) | 1.03 fold enrichment (6-mer frequency, TF over GST control) |
| CGGCAT | 1.07 fold enrichment (6-mer frequency, TF over GST control) | 1.13 fold enrichment (6-mer frequency, TF over GST control) | 1.07 fold enrichment (6-mer frequency, TF over GST control) | 1.11 fold enrichment (6-mer frequency, TF over GST control) | 1.08 fold enrichment (6-mer frequency, TF over GST control) | 1.09 fold enrichment (6-mer frequency, TF over GST control) | 1.13 fold enrichment (6-mer frequency, TF over GST control) | 1.19 fold enrichment (6-mer frequency, TF over GST control) | 1.09 fold enrichment (6-mer frequency, TF over GST control) |
| CGTCCC | 1.3 fold enrichment (6-mer frequency, TF over GST control) | 1.39 fold enrichment (6-mer frequency, TF over GST control) | 1.42 fold enrichment (6-mer frequency, TF over GST control) | 1.37 fold enrichment (6-mer frequency, TF over GST control) | 1.36 fold enrichment (6-mer frequency, TF over GST control) | 1.44 fold enrichment (6-mer frequency, TF over GST control) | 1.23 fold enrichment (6-mer frequency, TF over GST control) | 1.31 fold enrichment (6-mer frequency, TF over GST control) | 1.57 fold enrichment (6-mer frequency, TF over GST control) |
